This is an account of results in PubChem BioAssay AID651814 (National Center for Advancing Translational Sciences (NCATS), 2012).

Out of some 2,100 compounds screened, about 590 (28%) were called active. Another 42% or so got no clear call; they are omitted. The call rests on the fitted dose curve; in most records, active means well fitted inhibition curve with a large enough effect; inconclusive means small, poorly fitted or top-dose-only effect; inactive means flat fitted curve, though single readings scatter. Some of the results follow.
Potency means the concentration at half of the fitted maximal effect.

DNA dC->dU-editing enzyme APOBEC-3F (Homo sapiens), sequence (Q8IUX4 whole entry, looked up): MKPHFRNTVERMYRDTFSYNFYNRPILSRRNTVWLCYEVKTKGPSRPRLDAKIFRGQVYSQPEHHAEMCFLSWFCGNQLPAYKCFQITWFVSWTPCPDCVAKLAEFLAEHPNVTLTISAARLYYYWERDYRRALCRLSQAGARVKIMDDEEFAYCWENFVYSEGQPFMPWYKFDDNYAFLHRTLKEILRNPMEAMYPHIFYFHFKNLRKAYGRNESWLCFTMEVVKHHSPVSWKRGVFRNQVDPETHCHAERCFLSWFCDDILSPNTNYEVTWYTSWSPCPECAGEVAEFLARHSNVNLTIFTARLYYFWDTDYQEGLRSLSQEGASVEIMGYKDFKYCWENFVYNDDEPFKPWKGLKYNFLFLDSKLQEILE

The target of the test is DNA dC->dU-editing enzyme APOBEC-3F (Homo sapiens) (UniProt Q8IUX4). In words: qHTS for inhibitors of Vif-A3F interactions: Cherry picks. Further: nearly all actives have a fitted effect of over 70% in size.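 On max response: % of control where 0% means no effect; active compounds raise eYFP fluorescence by blocking Vif-driven A3F loss.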 Conditions: HeLa A3F-eYFP + Vif (tagged APOBEC3F with the HIV-1 protein that degrades it), eYFP fluorescence, 24 h. The source says:
The recent discovery and characterization of host restriction factors, which provide a potent defense to invading retroviruses, has provided new targets for antiviral drug development. APOBEC3G (A3G) and APOBEC3F (A3F) are potent cytidine deaminases that block HIV-1 replication; HIV-1 expresses the Vif protein, which counteracts A3G and A3F by binding to them and inducing their proteasomal degradation. The Vif-A3G and Vif-A3F interactions provide two potential targets for development of small molecules which can interfere with the ability of Vif to degrade A3G or A3F. […] To identify inhibitors that can interfere with Vif mediated degradation of A3G and A3F, we have developed Hela cell lines that stably express A3G or A3F tagged with eYFP at the C-terminal end (A3G-eYFP or A3F-eYFP, respectively) and Vif. In the absence of an inhibitor, Vif induces degradation of A3G-eYFP and A3F-eYFP, and the cells are not fluorescent. In the presence of an inhibitor, it is expected that Vif will be unable to degrade A3G-eYFP and/or A3F-eYFP, resulting in an increase in yellow fluorescence. In this assay, Vif A3F was screened against the cherry picks ordered from the MLSMR. NIH Chemical Genomics Center [NCGC] NIH Molecular Libraries Probe Centers Network [MLPCN] MLPCN Grant: MH093245 Assay Submitter (PI): Vinay Pathak, National Cancer Institute
A3F-Vif cells were harvested from T225 flask and resuspended in phenol free OPTI-MEM medium with 5% FBS. Then 5 uL of 140,000 cells/mL resuspended cells was dispensed into each well of low base Aurora COC 1,536-well plates (black walled, clear bottom) using a Multidrop Combi dispenser. After overnight culture at 37 deg C with 5% CO2, a total of 23 nL of compounds at 5 selected concentrations from the NPC or positive control (2 mM stock of MG132) in DMSO was transferred to each well of the assay plate using a pintool (Kalypsys, San Diego, CA), and the plates were further incubated at 37 deg C with 5% CO2 for 24 hours. After that, the plates were measured on Acumen Explorer (TTP Lab Tech). The fluorescence was detected by 488 nm/Ex and […].
As for `CCn1c(SCC(=O)N/N=C/c2ccc(C)s2)nc2ccccc21`, the max response is -29.4% (inactive).

For `CCCCN(CCCC)c1ccc(/C=C/c2ccnc3ccccc23)cc1`, the Potency is 20.6 µM (active).

For the compound `COc1cc(/C=C2\C(=N)N3N=CSC3=NC2=O)cc(Br)c1OC(=O)c1ccco1`, the max response was 5.77% (inactive).

`CC(C)CC(=O)NC(=S)N(Cc1ccccc1)Cc1ccccc1`: the max response was -4.2% (inactive).

Regarding `CCCCCCc1cc2cc(-c3nnc(-c4ccccc4)o3)c(=O)oc2cc1O`, the Potency was 3.96 µM (active).

Take `O=C(NCCc1ccccc1Cl)c1ccc(Cn2c(=O)c3cccn3c3cccnc32)cc1`: the Potency was 20.6 µM (active).

With `CN(C)c1ccc(/C=C/c2ccnc3ccc(Br)cc23)cc1`, the Potency was 3.66 µM (active).

Consider `COc1ccccc1C(=O)NC(=S)Nc1ccc(NC(=O)c2ccco2)cc1`, for which the max response was -12.8% (inactive).

In the case of `CC(=O)c1cccc(NC(=O)/C=C/c2ccc([N+](=O)[O-])s2)c1`, the Potency is 5.17 µM (active).

Take `Cc1ccc(-n2c(=O)c3ccc(C(=O)NCc4ccccc4Cl)cc3n(CC(=O)Nc3cccc(Cl)c3)c2=O)cc1`: the max response is -26% (inactive).

For the compound `CCCN1C(=O)S/C(=C/c2ccc(N3CCOCC3)o2)C1=O`, the Potency is 2.8 µM (active).

Take `Nc1ccccc1/C=C/c1ccnc2ccccc12`: the Potency was 23.1 µM (active).

`CN1C/C(=C\c2ccc(N3CCOCC3)cc2)C(=O)/C(=C/c2ccc(N3CCOCC3)cc2)C1`: the Potency was 18.4 µM (active).

For `C/C(=N\NC(=O)c1cc(-c2ccncc2)nc2ccccc12)c1ccc(N2CCOCC2)cc1`, the max response was -14.9% (inactive).

Regarding `O=S(=O)(Nc1cccc2ncccc12)c1cccs1`, the max response is -3.96% (inactive).

`COc1cc(/C=C2/SC(=Nc3ccc(O)cc3)NC2=O)ccc1O`: the Potency was 16.4 µM (active).

`CCCC(=O)NC1=C(Cl)C(=O)c2ccccc2C1=O`: the max response was 5.27% (inactive).

For `COc1ccc(OC)c(NC(=O)Cn2cnc3onc(-c4ccc(Cl)cc4)c3c2=O)c1`, the max response was -18% (inactive).

Take `CCOC(=O)c1cnc(-n2nc(C)cc2C)nc1NNc1cc(C)nc(-c2ccccc2)n1`: the max response was 0.647% (inactive).

For `CSc1nsc(/C=C/Nc2ccc(F)cc2)c1C#N`, the max response was -9.4% (inactive).

For the compound `Cc1ccc(C)c(NC(=O)N2CC=C(c3c[nH]c4ccccc34)CC2)c1`, the max response was -19.7% (inactive).

`COc1ccc(C(=O)c2sc3nc(C)cc(-c4cccs4)c3c2N)cc1`: the Potency was 18.4 µM (active).

For the compound `O=[N+]([O-])c1ccc(N2CCN(Cc3ccccc3)CC2)c2c1no[n+]2[O-]`, the Potency is 14 µM (active).

Take `CC(C)N1CCc2c(sc(NC(=O)c3cc4cc([N+](=O)[O-])ccc4s3)c2C(N)=O)C1`: the Potency is 20.6 µM (active).

For `CN(C)c1ccc(/C=C/c2nc3ccccc3c(=O)[nH]2)cc1`, the max response is -19.3% (inactive).
